The nature of test [1]: qHTS assay for small molecule agonists of the p53 signaling pathway - cell viability (AID 651633; calls by dose curve; note: nearly all actives have a fitted effect of over 30% in size; note: potency is the fitted concentration of half-maximal effect). The essentials:
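p53RE-bla cells were treated with compound for 16 hours at 37 C. Cytotoxicity was then measured as CellTiter-Glo luminescence after 30 min at room temperature.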

Test [2] is described as follows: qHTS assay for small molecules that induce genotoxicity in human embryonic kidney cells expressing luciferase-tagged ATAD5 - cell viability (AID 651634; calls by dose curve; note: nearly all actives have a fitted effect of over 25% in size). The essentials:
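Cytotoxicity counterscreen in HEK293T cells bearing an ATAD5-luciferase reporter: live-cell protease activity measured by CellTiter-Fluor fluorescence after 15.5 hr compound exposure.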

Test [3] can be described thus: qHTS assay for small molecule disruptors of the mitochondrial membrane potential - cell viability (AID 720634; calls by dose curve; note: nearly all actives have a fitted effect of over 20% in size; note: potency is the fitted concentration of half-maximal effect). In a few lines: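 After overnight attachment at 37 C, HepG2 cells received compound or DMSO vehicle for 1 hr. Viability is then taken from ATP-driven luminescence following a 30 min room-temperature CellTiter-Glo step.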
Test [4] can be described thus: qHTS assay to test for compound auto fluorescence at 535 nm (green) in HepG2 cells (AID 720675).
Test [5] is described as follows: qHTS assay to test for compound auto fluorescence at 535 nm (green) in HEK293 cells (AID 720680).
A short description of test [6]: qHTS assay to test for compound auto fluorescence at 590 nm (red) in HEK293 cell free culture (AID 720683). The essentials: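 Cell-free wells of DMEM with 10% FBS received compound, and intrinsic fluorescence was read at excitation/emission 540/590 nm. Values expressed as equivalence to Rose Bengal sodium.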
(qHTS replaces the single test concentration by a dilution series.)

A short description of test [7]: qHTS assay to test for compound auto fluorescence at 590 nm (red) in HepG2 cell free culture (AID 720684). The essentials:
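Compounds are added to culture medium (MEM, 10% FBS) lacking cells, then fluorescence is read at excitation 540 nm, emission 590 nm, with Rose Bengal sodium as the equivalency standard.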

The nature of test [8]: qHTS assay to test for compound auto fluorescence at 535 nm (green) in HepG2 cell free culture (AID 720686).
Test [9] can be described thus: qHTS assay for small molecules that induce genotoxicity in human embryonic kidney cells expressing luciferase-tagged ATAD5 (AID 651632). Note: nearly all actives have a fitted effect of over 15% in size. The essentials:
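Increased luciferase signal from ATAD5-tagged reporter cells indicates DNA-damage-driven ATAD5 induction. HEK293T cells are treated for 16 hr at 37C before detection with Amplite.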

Test [10] is described as follows: qHTS assay for small molecule disruptors of the mitochondrial membrane potential (AID 720635). Note: potency is the fitted concentration of half-maximal effect. In a few lines:
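HepG2 cells exposed to compound 1 hr at 37C, then Mito-MPS dye 30 min. Ratio read of aggregate (540/590 nm) versus monomer (490/535 nm) fluorescence.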

A short description of test [11]: qHTS assay to test for compound auto fluorescence at 590 nm (red) in HepG2 cells (AID 720674). The essentials:
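Fluorescence at 590 nm emission following 540 nm excitation was recorded from HepG2 wells one hour after compound transfer, with DMSO-only wells as vehicle and Rose Bengal sodium equivalency as the scale.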

Test [12] can be described thus: qHTS assay to test for compound auto fluorescence at 460 nm (blue) in HEK293 cell free culture (AID 720681). In a few lines: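 Compounds were added to cell-free DMEM with 10% FBS and fluorescence read directly. The blue channel used 405 nm excitation and 460 nm emission, with triamterene as the reference fluorophore.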
Test [13] in a line: qHTS assay to test for compound auto fluorescence at 535 nm (green) in HEK293 cell free culture (AID 720682). In a few lines: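 Using fluorescein as calibrant, autofluorescence was quantified at 485/535 nm in cell-free DMEM containing 10% FBS after pintool addition of compound or vehicle.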
A short description of test [14]: qHTS assay to test for compound auto fluorescence at 460 nm (blue) in HepG2 cell free culture (AID 720685). The essentials: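 Compound (23 nL) or DMSO pinned into cell-free MEM with 10% FBS; blue fluorescence read at 405/460 nm excitation/emission, expressed as auto-fluorescence equivalency to triamterene.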
Test [15] is described as follows: qHTS assay to test for compound auto fluorescence at 460 nm (blue) in HepG2 cells (AID 720687). The essentials: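 HepG2 cells in MEM with 10% FBS, attached overnight at 37 C, were exposed to compound or DMSO for 1 hr at 37 C, 5% CO2. Blue fluorescence was read at 405/460 nm, with triamterene as reference fluorophore.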
The nature of test [16]: qHTS assay to test for compound auto fluorescence at 460 nm (blue) in HEK293 cells (AID 720678). In a few lines: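 HEK293 cells (2,000 per well, medium with 10% dialyzed FBS) attached for 4-5 hr at 37C, then received compound and stood overnight at 37C, 5% CO2. Blue fluorescence was read at Ex/Em 405/460 nm and expressed relative to triamterene.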
Test [17] concerns the target Glucocorticoid receptor (Homo sapiens) (UniProt P04150). The test is described as follows: qHTS assay to identify small molecule antagonists of the glucocorticoid receptor (GR) signaling pathway (AID 720692; active = well fitted inhibition curve with a large enough effect in the signal ratio in the repeat runs, not every such curve was filed as active; the % refers to the signal ratio). The essentials:
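Cells plated, rested 4 h at 37 C/5% CO2; compounds in DMSO pin-transferred; dexamethasone added to 5 nM final; 18 h at 37 C; B/G FRET substrate added, 2 h room temperature; fluorescence measured.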

The nature of test [18]: qHTS assay to test for compound auto fluorescence at 590 nm (red) in HEK293 cells (AID 720679). The essentials:
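HEK293 cells (2,000/well, medium with 10% dialyzed FBS) attached for 4-5 hr at 37C, received 23 nL compound and were incubated overnight at 37C, 5% CO2. Red fluorescence was then read at 540/590nm Ex/Em, referenced to Rose Bengal sodium.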

Molecules are shown by their SMILES. A number with no mark means an inactive call. Records with an inconclusive call do not appear. The source made the active and inactive calls. Unless noted, calls come from the whole dose curve; as a rule, active = well fitted curve in the direction sought with a large enough effect in the repeat runs; inconclusive = weak or mixed curves; inactive = no such curve, though single readings can be large; an effect the other way counts as inactive or inconclusive.

Glucocorticoid receptor (Homo sapiens), sequence (P04150 whole entry, looked up): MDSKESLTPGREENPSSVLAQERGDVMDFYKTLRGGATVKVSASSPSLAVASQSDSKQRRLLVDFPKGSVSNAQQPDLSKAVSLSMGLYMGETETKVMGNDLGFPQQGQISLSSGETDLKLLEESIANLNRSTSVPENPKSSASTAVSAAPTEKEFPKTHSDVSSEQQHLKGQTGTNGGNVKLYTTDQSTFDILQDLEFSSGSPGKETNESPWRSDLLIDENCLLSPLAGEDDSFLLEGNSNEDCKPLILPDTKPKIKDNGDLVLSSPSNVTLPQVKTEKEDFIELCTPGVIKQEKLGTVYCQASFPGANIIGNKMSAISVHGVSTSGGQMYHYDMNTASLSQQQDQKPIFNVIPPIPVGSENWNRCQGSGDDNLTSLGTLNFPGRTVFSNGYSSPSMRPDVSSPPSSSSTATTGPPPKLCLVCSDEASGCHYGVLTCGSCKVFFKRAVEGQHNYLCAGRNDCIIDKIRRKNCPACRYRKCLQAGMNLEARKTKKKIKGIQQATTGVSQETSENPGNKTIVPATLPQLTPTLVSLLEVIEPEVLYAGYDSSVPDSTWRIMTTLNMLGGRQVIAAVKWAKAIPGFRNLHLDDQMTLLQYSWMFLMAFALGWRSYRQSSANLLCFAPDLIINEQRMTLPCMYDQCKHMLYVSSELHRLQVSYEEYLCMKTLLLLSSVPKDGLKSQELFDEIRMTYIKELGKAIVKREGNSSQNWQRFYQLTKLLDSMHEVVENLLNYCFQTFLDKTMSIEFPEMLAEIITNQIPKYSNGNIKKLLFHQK

`[C-]1=CC=CC1.[Cl][Zr+2][Cl].c1cc[cH-]c1`: the Potency result in [1], in test [2], in test [3], in test [4] and in test [8] was “inactive” in each case. Moreover, the call in [5], in [6] and in test [7] was inactive.
Regarding `CCC(C)c1cccc(C(C)CC)c1O` (centres undefined), the Potency result in test [9], in test [3], in [4], in [12], in [14] and in test [8] was “inactive” in each case. Also, the Potency entry in test [15] was “inactive”. Also, in test [10], the Potency is 13.7 µM (active). The call in test [11], in test [5], in test [13], in test [6] and in [7] was inactive.
Take `Cc1ccc2cc3c(ccc4ccccc43)c3c2c1CC3`: the Potency entry in test [9], in test [2], in test [4], in [16], in [12] and in test [14] was “inactive” each time. For the same molecule, the Potency entry in test [8], in test [15] and in [17] was “inactive” in each case. Moreover, the Potency in [10] was 12.2 µM (active). Besides, the call in [11], in [5], in test [13] and in test [7] was inactive.
`Oc1ccc2[nH]cc(CCCCN3CC=C(c4ccccc4)CC3)c2c1`: the Potency entry in test [1], in [2], in [3], in [4], in test [12] and in test [14] was “inactive” in each case. Moreover, the Potency result in test [8] and in test [15] was “inactive” throughout. Further, the molecule was called inactive in test [11], in test [18], in test [5], in test [13], in [6] and in test [7].
Take `O.O.O.O=C([O-])[C@H]([O-])[C@@H]([O-])C(=O)[O-].O=C([O-])[C@H]([O-])[C@@H]([O-])C(=O)[O-].[K+].[K+].[Sb+3].[Sb+3]`: the Potency entry in test [4], in [16], in test [12], in [14], in test [8] and in test [15] was “inactive” in each case. In addition, the call in test [18], in test [5], in test [13] and in test [6] was inactive.
As for `N#Cc1sc2c(=O)c3ccccc3c(=O)c=2sc1C#N`, the Potency in test [1] is 5.45 µM (active); in test [3], 24.3 µM (active); in [10], 24.3 µM (active). For the same molecule, the Potency result in test [2], in test [4], in test [16], in [12], in test [14] and in test [8] was “inactive” throughout. Moreover, the Potency entry in [15] was “inactive”. Also, the result in [11], in [18], in [5], in test [13] and in test [7] was inactive.
For `O=C(N[C@@H]1N=C(c2ccccc2F)c2cccc3c2N(CC3)C1=O)c1cc2ccccc2[nH]1`, the Potency entry in test [1], in test [2], in [4], in test [16], in [12] and in test [14] was “inactive” throughout. In addition, the Potency entry in test [8] and in [15] was “inactive” in each case. Further, in test [10], the Potency was 8.41 µM (active). In addition, the result in test [11], in test [18], in test [5], in test [13], in [6] and in test [7] was inactive.
For the molecule `CSSC`, the Potency entry in [1], in [4], in test [16], in test [12], in [14] and in [8] was “inactive” in each case. Besides, in [15], the Potency entry is “inactive”. Further, the molecule was classed as inactive in [11], in test [18], in test [5], in test [13] and in test [6].
For the molecule `CNN`, the Potency entry in [1], in test [2], in test [3], in [10], in test [4] and in [16] was “inactive” each time. For the same molecule, the Potency entry in test [12], in test [14], in test [8] and in test [15] was “inactive” each time. Further, the result in [11], in [5] and in test [13] was inactive.

The record behind these values is PubChem BioAssay (Tox21).
